39 targets from the supplement of paper PMC10849652 can be followed below.

Targets with a hit are over-represented here; the source holds about 7,900 in all. About 0.6% of all pairs of compound and target were hits.

Chain of UniProt P29966 (P29966 whole entry, looked up): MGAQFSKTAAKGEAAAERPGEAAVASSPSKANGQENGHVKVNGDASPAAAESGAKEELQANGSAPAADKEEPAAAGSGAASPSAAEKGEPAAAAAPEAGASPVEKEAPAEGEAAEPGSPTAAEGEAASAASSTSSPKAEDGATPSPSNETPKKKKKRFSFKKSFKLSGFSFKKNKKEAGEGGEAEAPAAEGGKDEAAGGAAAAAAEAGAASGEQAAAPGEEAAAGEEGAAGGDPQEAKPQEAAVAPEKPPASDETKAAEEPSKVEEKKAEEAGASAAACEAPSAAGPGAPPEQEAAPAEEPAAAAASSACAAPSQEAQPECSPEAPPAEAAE
Chain of UniProt Q9BPX6 (Q9BPX6 whole entry, looked up): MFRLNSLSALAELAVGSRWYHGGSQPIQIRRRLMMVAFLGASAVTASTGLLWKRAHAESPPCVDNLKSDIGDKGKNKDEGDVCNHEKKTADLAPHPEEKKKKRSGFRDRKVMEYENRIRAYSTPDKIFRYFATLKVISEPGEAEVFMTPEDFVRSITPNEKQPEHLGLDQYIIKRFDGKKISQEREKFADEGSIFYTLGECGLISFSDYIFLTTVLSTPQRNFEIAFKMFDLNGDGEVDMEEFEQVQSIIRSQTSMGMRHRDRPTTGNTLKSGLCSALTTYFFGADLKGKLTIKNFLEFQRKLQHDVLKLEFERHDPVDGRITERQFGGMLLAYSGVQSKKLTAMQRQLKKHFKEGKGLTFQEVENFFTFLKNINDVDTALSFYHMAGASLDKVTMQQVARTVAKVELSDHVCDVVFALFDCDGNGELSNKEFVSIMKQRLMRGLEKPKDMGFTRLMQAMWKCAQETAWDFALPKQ
Chain of UniProt Q9NQ29 (Q9NQ29 whole entry, looked up): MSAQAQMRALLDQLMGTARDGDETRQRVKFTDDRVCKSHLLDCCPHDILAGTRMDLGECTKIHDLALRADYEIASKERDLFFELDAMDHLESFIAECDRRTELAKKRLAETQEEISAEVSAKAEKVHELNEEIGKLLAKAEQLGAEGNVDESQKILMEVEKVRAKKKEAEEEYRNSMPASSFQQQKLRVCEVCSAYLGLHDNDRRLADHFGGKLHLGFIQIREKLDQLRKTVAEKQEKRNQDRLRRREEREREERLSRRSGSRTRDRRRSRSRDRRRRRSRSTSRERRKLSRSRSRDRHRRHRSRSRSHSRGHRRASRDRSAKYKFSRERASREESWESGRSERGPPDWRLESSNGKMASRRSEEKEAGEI
Chain of UniProt Q8IVT5 (Q8IVT5 whole entry, looked up): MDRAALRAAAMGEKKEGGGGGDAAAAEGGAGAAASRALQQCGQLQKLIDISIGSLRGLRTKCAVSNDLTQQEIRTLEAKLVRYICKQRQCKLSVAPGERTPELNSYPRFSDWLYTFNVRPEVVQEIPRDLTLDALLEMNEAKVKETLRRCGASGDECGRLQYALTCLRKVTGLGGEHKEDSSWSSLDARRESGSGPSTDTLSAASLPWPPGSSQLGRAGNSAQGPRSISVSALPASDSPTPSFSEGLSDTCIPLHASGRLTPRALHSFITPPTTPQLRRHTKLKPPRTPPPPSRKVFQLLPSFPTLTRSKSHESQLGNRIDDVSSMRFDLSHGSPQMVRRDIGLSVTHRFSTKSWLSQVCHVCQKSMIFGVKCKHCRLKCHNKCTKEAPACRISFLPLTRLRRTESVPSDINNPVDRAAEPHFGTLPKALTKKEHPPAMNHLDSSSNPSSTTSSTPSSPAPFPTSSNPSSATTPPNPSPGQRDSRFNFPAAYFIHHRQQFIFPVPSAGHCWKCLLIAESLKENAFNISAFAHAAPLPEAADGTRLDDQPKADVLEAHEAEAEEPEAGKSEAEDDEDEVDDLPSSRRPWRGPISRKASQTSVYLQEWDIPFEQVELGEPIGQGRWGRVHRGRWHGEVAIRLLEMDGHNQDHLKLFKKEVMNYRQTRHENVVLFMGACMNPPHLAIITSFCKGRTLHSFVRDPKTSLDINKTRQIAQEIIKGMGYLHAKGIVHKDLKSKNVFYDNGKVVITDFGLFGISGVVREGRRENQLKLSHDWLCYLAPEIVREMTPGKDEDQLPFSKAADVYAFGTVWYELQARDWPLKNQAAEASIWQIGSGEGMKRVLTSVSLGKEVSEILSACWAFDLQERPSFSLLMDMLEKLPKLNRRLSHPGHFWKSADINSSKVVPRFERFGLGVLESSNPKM
Chain of UniProt Q9UBF1 (Q9UBF1 whole entry, looked up): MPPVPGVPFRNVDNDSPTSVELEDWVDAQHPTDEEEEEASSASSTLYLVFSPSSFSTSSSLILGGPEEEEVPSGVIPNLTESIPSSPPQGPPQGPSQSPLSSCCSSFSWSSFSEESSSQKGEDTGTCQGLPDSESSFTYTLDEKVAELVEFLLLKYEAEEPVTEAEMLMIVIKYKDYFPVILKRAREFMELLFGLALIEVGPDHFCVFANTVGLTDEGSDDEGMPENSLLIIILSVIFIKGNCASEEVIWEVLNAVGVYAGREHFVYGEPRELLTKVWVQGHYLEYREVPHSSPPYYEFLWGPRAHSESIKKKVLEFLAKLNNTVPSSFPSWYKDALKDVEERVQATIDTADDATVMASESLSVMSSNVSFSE
Chain of UniProt Q99661 (Q99661 whole entry, looked up): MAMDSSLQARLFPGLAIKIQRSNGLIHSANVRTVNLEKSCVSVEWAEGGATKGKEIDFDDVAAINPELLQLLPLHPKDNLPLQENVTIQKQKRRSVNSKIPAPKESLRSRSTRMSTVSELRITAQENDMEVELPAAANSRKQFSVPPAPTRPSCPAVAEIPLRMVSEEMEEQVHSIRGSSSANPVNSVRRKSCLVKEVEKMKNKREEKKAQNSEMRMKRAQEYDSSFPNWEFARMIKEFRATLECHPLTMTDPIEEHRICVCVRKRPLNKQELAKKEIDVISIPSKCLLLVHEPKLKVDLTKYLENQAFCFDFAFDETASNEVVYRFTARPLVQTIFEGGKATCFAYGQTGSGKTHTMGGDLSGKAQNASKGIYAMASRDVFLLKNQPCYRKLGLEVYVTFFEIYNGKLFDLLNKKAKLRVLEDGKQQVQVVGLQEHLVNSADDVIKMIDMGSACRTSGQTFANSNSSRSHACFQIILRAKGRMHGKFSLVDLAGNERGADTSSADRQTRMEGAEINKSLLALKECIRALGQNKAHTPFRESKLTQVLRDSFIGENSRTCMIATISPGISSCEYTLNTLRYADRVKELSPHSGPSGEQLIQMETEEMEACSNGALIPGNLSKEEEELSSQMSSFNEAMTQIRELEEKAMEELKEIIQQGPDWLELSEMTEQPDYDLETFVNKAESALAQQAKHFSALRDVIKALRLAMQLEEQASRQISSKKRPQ
Chain of UniProt P52294 (P52294 whole entry, looked up): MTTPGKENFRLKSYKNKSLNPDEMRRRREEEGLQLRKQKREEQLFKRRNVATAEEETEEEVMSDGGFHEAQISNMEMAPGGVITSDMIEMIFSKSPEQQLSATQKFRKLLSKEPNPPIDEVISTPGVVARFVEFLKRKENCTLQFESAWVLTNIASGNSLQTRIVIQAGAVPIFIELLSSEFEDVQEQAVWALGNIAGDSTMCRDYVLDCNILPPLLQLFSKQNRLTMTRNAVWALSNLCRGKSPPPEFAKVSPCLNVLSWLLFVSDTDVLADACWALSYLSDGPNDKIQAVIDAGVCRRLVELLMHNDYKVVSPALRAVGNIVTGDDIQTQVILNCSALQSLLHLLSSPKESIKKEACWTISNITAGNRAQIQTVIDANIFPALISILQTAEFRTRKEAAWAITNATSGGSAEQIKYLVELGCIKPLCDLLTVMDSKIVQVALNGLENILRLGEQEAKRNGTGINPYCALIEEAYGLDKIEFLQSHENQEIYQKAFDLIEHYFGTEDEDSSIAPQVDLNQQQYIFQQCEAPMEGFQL
Chain of UniProt Q8NC56 (Q8NC56 whole entry, looked up): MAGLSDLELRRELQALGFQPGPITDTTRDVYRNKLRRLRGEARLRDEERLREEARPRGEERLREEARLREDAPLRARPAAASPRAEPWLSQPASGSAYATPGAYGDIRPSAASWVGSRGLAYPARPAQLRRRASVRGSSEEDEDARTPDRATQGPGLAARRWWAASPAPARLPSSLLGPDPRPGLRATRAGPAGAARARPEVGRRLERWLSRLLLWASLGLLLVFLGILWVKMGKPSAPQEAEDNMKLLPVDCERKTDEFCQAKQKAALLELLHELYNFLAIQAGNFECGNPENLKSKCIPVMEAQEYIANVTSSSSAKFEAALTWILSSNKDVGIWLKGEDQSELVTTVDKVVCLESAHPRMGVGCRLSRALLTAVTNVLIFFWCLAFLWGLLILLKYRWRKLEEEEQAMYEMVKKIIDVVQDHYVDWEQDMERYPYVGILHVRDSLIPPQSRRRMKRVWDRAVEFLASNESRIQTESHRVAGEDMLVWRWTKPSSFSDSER
Chain of UniProt P22692 (P22692 whole entry, looked up): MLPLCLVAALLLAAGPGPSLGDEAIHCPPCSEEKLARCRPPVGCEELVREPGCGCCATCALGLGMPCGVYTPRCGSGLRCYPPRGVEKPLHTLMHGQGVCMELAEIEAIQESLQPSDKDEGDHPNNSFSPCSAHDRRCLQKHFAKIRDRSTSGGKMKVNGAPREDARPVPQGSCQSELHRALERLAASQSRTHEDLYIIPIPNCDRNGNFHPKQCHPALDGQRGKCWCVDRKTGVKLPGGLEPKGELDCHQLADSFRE
Chain of UniProt Q96GA3 (Q96GA3 whole entry, looked up): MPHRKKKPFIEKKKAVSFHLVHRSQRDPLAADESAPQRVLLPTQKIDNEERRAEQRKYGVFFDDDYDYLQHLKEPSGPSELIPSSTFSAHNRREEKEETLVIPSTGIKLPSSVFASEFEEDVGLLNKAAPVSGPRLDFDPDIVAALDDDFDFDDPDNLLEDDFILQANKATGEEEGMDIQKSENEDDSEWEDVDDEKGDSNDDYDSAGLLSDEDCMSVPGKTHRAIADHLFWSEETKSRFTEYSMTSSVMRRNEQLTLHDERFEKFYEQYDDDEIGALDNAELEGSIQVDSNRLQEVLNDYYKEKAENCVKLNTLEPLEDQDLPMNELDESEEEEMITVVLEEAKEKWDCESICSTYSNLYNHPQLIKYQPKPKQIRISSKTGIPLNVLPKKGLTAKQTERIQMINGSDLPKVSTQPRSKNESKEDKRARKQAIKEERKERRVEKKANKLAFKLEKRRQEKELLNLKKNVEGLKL

Compound in this assay: Cc1nc(Nc2ncc(C(=O)Nc3c(C)cccc3Cl)s2)cc(N2CCN(CCO)CC2)n1 [dasatinib]
In words: log2 fold change, soluble protein after heating vs DMSO (PISA); higher = thermal stabilisation; K562 cells, 10 uM, 30 min; active = over 0.2 and 3.5 SD of the protein, either way, in both replicates (recomputed). Put shortly:
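For each measurement, 10 μM compound was applied for 30 min to K562 cells at 2×10^6 cells/mL. Aliquots were heated for 3 min across 48°C-58°C, pooled, and extracted in PBS with 0.5% NP-40 at 4°C; the supernatant after 21,000xg for 90 min was soluble protein. This was quantified by TMTpro 16plex LC-MS/MS with channel sums equalised, and thermal stability was reported relative to control samples from duplicates, on a log2 fold-change scale.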
Take MIEF1 (UniProt Q9NQG6): the log2 fold change is -0.028 (inactive).
For LDAH isoform 2 (UniProt Q9H6V9), the log2 fold change is -0.215 (inactive).
Take MAPKAPK2 (UniProt P49137): the log2 fold change is -0.086 (inactive).
As to LIAS (UniProt O43766), the log2 fold change was 0.028 (inactive).
MFSD5 isoform 2 (UniProt Q6N075): the log2 fold change was -0.029 (inactive).
For LARP4B (UniProt Q92615) the value was -0.072 (inactive); for LAMP2 (UniProt P13473), 0.017 (inactive).
For MAGEC2 (UniProt Q9UBF1), the log2 fold change was 0.059 (inactive).
Consider IGFBP4 (UniProt P22692), for which the log2 fold change was 0.14 (inactive).
Turning to ILF3 isoform 7 (UniProt Q12906), the log2 fold change was 0.155 (inactive).
Under LTV1 (UniProt Q96GA3) stands 0.025 (inactive); under MICU2 (UniProt Q8IYU8), -0.102 (inactive).
Regarding MCUR1 (UniProt Q96AQ8), the log2 fold change was -0.037 (inactive).
With KDM1A isoform 2 (UniProt O60341), the log2 fold change was -0.07 (inactive).
Turning to LEMD2 (UniProt Q8NC56), the log2 fold change was -0.079 (inactive).
Turning to LRRFIP1 (UniProt Q32MZ4), the log2 fold change was 0.038 (inactive).
LPIN1 isoform 7 (UniProt Q14693): the log2 fold change is -0.016 (inactive).
In the case of MFN1 (UniProt Q8IWA4), the log2 fold change is -0.054 (inactive).
Under KIF1B isoform 4 (UniProt O60333) stands -0.066 (inactive); under MFGE8 (UniProt Q08431), 0.049 (inactive); under MCCC2 (UniProt Q9HCC0), 0.058 (inactive).
Consider MICU1 isoform 3 (UniProt Q9BPX6), for which the log2 fold change was -0.065 (inactive).
For LARP1 (UniProt Q6PKG0) the value was 0.014 (inactive); for MEPCE (UniProt Q7L2J0), -0.116 (inactive).
For MAD2L1 (UniProt Q13257) the value was -0.06 (inactive).
As to KCTD2 (UniProt Q14681), the log2 fold change was 0.146 (inactive).
Take LYPLA2 (UniProt O95372): the log2 fold change is 0 (inactive).
Consider INPP5B (UniProt P32019), for which the log2 fold change was -0.111 (inactive).
As for IPO11 isoform 2 (UniProt Q9UI26), the log2 fold change is -0.049 (inactive).
For MARCKS (UniProt P29966), the log2 fold change is 0.022 (inactive).
Turning to KIF2C (UniProt Q99661), the log2 fold change is -0.15 (inactive).
For LPCAT3 (UniProt Q6P1A2) the value was 0.051 (inactive); for KTN1 (UniProt Q86UP2), -0.013 (inactive).
For MIF (UniProt P14174), the log2 fold change is 0.052 (inactive).
In the case of LUC7L3 (UniProt O95232), the log2 fold change was -0.037 (inactive).
Under LUC7L (UniProt Q9NQ29) stands 0.062 (inactive).
With KPNA1 (UniProt P52294), the log2 fold change was 0.003 (inactive).
For KSR1 (UniProt Q8IVT5) the value was -0.228 (inactive).
Take MAP2K2 (UniProt P36507): the log2 fold change is -0.092 (inactive).
